Our source for the binding signal values is PMC5700166.

Residue numbers refer to the chain shown, from its start.

Test in all cases: protein-binding microarray (PBM); PBM: ~300 nM protein, 6 mM HEPES pH 7.8, 80 mM KCl, 0.5 mM EDTA, 0.5 mM EGTA, 6% glycerol, 35 ng/ul poly-dIdC, 1% milk, 1 h, room temperature; Ap Aiptasia and Nv Nematostella (sea anemones) / Co Capsaspora / Aq Amphimedon (sponge) / Dm Drosophila / Hu human; RHD is the Rel homology domain; high values mean tight binding
Conditions in all cases: dsDNA, one strand shown

The target in assay [1] is T1, GST-Ap-NF-kB RHD (Exaiptasia pallida (Aiptasia), UniProt A0A913YAJ5 2-422).
T1 sequence: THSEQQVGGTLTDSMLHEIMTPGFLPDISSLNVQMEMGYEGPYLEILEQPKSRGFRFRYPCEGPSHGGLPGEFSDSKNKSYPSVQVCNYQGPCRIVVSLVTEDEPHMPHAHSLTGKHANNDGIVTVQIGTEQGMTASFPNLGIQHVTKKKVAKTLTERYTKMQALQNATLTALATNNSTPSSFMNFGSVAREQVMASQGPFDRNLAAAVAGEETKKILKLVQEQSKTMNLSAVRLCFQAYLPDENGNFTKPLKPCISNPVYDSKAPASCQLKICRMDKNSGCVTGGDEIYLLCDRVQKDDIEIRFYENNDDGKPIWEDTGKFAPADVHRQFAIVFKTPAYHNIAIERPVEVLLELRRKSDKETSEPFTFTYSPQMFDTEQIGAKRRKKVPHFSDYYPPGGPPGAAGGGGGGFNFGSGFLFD

The target in assay [2] is T2, GST-Nv-NF-kB (Cys allele) (Nematostella vectensis, UniProt E5G601 2-411).
T2 sequence: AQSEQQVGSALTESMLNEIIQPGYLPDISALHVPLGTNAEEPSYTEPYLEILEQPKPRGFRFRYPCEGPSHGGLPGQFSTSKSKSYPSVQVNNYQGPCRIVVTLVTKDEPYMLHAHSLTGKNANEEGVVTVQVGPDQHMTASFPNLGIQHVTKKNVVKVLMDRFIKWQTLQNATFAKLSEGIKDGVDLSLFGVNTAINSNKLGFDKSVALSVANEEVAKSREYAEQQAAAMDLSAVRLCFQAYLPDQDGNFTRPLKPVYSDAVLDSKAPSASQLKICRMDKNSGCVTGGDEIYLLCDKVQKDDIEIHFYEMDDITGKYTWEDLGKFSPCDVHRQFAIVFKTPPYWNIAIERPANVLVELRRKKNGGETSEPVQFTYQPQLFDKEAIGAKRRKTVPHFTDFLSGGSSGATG

In assay [3] the target is T3, GST-Nv-NF-kB (Ser allele) (Nematostella vectensis, UniProt A7UNT2 2-411).
T3 sequence: T2 sequence with Q21R, C66S, S207N, E215Q, V217A, E225K, A268E, D399E

The target of assay [4] is T4, GST-Co-NF-kB (Capsaspora owczarzaki, UniProt F1ARL5 200-546).
T4 sequence: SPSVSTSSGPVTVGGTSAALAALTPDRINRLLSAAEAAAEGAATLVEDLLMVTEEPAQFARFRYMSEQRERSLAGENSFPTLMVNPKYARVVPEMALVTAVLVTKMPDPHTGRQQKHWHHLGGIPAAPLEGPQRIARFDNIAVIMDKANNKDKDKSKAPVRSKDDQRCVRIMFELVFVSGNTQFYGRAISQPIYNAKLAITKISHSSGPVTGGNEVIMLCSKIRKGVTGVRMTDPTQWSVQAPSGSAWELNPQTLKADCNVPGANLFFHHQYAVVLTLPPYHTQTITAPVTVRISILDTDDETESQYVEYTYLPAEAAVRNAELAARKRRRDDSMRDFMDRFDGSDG

In assay [5] the target is T5, GST-Dm-Relish (Drosophila melanogaster, UniProt Q94527 99-473).
T5 sequence: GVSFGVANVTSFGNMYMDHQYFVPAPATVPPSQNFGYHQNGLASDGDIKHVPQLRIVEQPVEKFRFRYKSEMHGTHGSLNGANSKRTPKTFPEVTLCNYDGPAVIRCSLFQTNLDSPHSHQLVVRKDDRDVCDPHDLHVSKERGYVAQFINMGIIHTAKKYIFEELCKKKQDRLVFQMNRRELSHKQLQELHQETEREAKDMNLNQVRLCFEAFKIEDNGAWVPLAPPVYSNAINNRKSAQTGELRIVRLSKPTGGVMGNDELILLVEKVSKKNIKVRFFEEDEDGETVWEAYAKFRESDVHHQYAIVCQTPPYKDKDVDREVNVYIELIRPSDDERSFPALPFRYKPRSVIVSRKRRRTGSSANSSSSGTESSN

Assay [6] deals with T6, GST-Aq-NF-kB (Amphimedon queenslandica, UniProt A9Y5G7 2-389).
T6 sequence: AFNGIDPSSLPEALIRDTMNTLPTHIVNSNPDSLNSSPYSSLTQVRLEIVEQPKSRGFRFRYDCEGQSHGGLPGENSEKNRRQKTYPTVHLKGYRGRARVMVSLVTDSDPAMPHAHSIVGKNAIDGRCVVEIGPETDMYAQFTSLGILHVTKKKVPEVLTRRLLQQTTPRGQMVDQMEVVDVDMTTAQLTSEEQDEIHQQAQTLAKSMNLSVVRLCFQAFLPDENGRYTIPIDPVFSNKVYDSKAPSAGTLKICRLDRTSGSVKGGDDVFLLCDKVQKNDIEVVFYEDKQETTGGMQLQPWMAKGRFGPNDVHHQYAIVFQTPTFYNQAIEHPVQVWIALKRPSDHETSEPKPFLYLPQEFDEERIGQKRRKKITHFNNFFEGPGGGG

For assay [7], the target named is GST-Hu-p50 (Homo sapiens, UniProt P19838 7-356).
Chain of GST-Hu-p50 (P19838 7-356): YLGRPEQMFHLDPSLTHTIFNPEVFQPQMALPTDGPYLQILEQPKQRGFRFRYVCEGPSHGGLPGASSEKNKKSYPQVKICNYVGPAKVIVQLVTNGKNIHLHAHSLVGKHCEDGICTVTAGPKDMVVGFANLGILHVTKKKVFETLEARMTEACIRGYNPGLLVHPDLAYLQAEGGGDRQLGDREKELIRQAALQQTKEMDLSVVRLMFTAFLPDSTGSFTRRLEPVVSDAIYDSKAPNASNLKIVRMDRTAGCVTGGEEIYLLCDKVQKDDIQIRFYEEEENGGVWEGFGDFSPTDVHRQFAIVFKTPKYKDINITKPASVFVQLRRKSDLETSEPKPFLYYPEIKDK

With “CCGATTAACATCAAGGGGGATTATGATGTTAATCGGGTCTTGATTCGCTTGACGCTGCTG”, the binding signal was 8.36 z-score in assay [1]; 7.48 z-score in assay [2]; 8.59 z-score in assay [3]; 4.73 z-score in assay [4]; 6.5 z-score in assay [5]; 6.85 z-score in assay [6]. Besides, the binding signal in assay [7] stood at 7.48 z-score.
Consider “CCGATTAACATCAGGGGAAAGTATGATGTTAATCGGGTCTTGATTCGCTTGACGCTGCTG”, for which the binding signal in assay [1] stood at 6.56 z-score; in assay [2] it was 7.79 z-score; in assay [3], 9.37 z-score; in assay [4], 7.64 z-score; in assay [5], 2.88 z-score; in assay [6] it was 5.82 z-score. In addition, the binding signal in assay [7] is 5.75 z-score.
On to “CCGATTAACATCACGGGATCCCCTGATGTTAATCGGGTCTTGATTCGCTTGACGCTGCTG”, for which the binding signal stood at 7.35 z-score in assay [1]; 4.81 z-score in assay [2]; 6.31 z-score in assay [3]; 3.23 z-score in assay [4]; 9.23 z-score in assay [5]; 5.41 z-score in assay [6]. The binding signal in assay [7] came to 4.53 z-score.
On to “CCGATTAACATCAAAATTCCCCGTGATGTTAATCGGGTCTTGATTCGCTTGACGCTGCTG”, for which the binding signal was 9.41 z-score in assay [1]; 11.3 z-score in assay [2]; 11.6 z-score in assay [3]; 10.6 z-score in assay [4]; 8.96 z-score in assay [5]; 8.42 z-score in assay [6]. In assay [7], this sequence gave a binding signal of 7.28 z-score.
Regarding “CCGATTAACATCAGAACACCCCCTGATGTTAATCGGGTCTTGATTCGCTTGACGCTGCTG”, the binding signal in assay [1] was 5.58 z-score; in assay [2] it was 4.69 z-score; in assay [3] it was 4.4 z-score; in assay [4] it was 3.33 z-score; in assay [5], 4.87 z-score; in assay [6], 5.48 z-score. Further, in assay [7], the binding signal was 5.09 z-score.
As to “CCGATTAACATCACCAACCCCCCTGATGTTAATCGGGTCTTGATTCGCTTGACGCTGCTG”, the binding signal in assay [1] was determined as 5.65 z-score; in assay [2], 3.47 z-score; in assay [3], 4.4 z-score; in assay [4], 3.02 z-score; in assay [5], 5.37 z-score; in assay [6], 3.88 z-score. This sequence also registered a binding signal in assay [7] of 4.51 z-score.
“CCGATTAACATCAAACTTCCCCATGATGTTAATCGGGTCTTGATTCGCTTGACGCTGCTG”: the binding signal in assay [1] is 6.34 z-score; in assay [2] it was 7.12 z-score; in assay [3], 7.9 z-score; in assay [4], 7.04 z-score; in assay [5], 5.5 z-score; in assay [6] it was 6.28 z-score. In assay [7], this sequence gave a binding signal of 5.87 z-score.
Turning to “CCGATTAACATCAGGGGAATGCATGATGTTAATCGGGTCTTGATTCGCTTGACGCTGCTG”, the binding signal in assay [1] amounted to 5.82 z-score; in assay [2], 7.06 z-score; in assay [3] it was 7.76 z-score; in assay [4] it was 5.53 z-score; in assay [5] it was 3.2 z-score; in assay [6], 4.86 z-score. This sequence also returned a binding signal in assay [7] of 5.41 z-score.
As for “CCGATTAACATCACATCCCCCCCTGATGTTAATCGGGTCTTGATTCGCTTGACGCTGCTG”, the binding signal is 6.1 z-score in assay [1]; 4.66 z-score in assay [2]; 4.88 z-score in assay [3]; 6.54 z-score in assay [4]; 4.53 z-score in assay [5]; 4.42 z-score in assay [6]. The binding signal in assay [7] is 4.32 z-score.
For “CCGATTAACATCAGGGGGCAATATGATGTTAATCGGGTCTTGATTCGCTTGACGCTGCTG”, the binding signal was determined as 3.43 z-score in assay [1]; 3.24 z-score in assay [2]; 3.15 z-score in assay [3]; 4.37 z-score in assay [4]; 2.2 z-score in assay [5]; 3.54 z-score in assay [6]. The same sequence returned a binding signal in assay [7] of 3.82 z-score.
On to “CCGATTAACATCAGGGGGAAGGATGATGTTAATCGGGTCTTGATTCGCTTGACGCTGCTG”, for which the binding signal came to 4.09 z-score in assay [1]; 5.38 z-score in assay [2]; 5.53 z-score in assay [3]; 7.14 z-score in assay [4]; 2.47 z-score in assay [5]; 4.48 z-score in assay [6]. In assay [7], the binding signal worked out at 4.08 z-score.
With “CCGATTAACATCAGGACTCCCCCTGATGTTAATCGGGTCTTGATTCGCTTGACGCTGCTG”, the binding signal in assay [1] was 8.82 z-score; in assay [2], 7.17 z-score; in assay [3] it was 6.45 z-score; in assay [4], 4.97 z-score; in assay [5], 8.9 z-score; in assay [6], 9.21 z-score. In assay [7], the binding signal came to 6.59 z-score.
Take “CCGATTAACATCACAAATTCCCCTGATGTTAATCGGGTCTTGATTCGCTTGACGCTGCTG”: the binding signal in assay [1] is 9.44 z-score; in assay [2] it was 10.9 z-score; in assay [3], 12.6 z-score; in assay [4], 8.68 z-score; in assay [5], 8.67 z-score; in assay [6] it was 8.11 z-score. Further, the binding signal in assay [7] turned out to be 7.34 z-score.
As to “CCGATTAACATCAGGAAAACCCCTGATGTTAATCGGGTCTTGATTCGCTTGACGCTGCTG”, the binding signal in assay [1] was determined as 8.2 z-score; in assay [2] it was 8.89 z-score; in assay [3], 6.66 z-score; in assay [4], 2.41 z-score; in assay [5], 8.77 z-score; in assay [6] it was 9.24 z-score. For the same sequence, the binding signal in assay [7] came to 7.4 z-score.
Take “CCGATTAACATCAGGGACTTTTATGATGTTAATCGGGTCTTGATTCGCTTGACGCTGCTG”: the binding signal in assay [1] was 7.76 z-score; in assay [2], 9.97 z-score; in assay [3], 9.79 z-score; in assay [4], 1.97 z-score; in assay [5], 8.37 z-score; in assay [6], 7.89 z-score. In addition, in assay [7], the binding signal turned out to be 6.59 z-score.
With “CCGATTAACATCAGGGGACTTACTGATGTTAATCGGGTCTTGATTCGCTTGACGCTGCTG”, the binding signal in assay [1] was determined as 5.97 z-score; in assay [2] it was 5.56 z-score; in assay [3], 5.43 z-score; in assay [4] it was 2.17 z-score; in assay [5] it was 8.32 z-score; in assay [6], 5.66 z-score. Besides, in assay [7], the binding signal was determined as 5.68 z-score.
“CCGATTAACATCAAATCTCCCCCTGATGTTAATCGGGTCTTGATTCGCTTGACGCTGCTG”: the binding signal worked out at 8.37 z-score in assay [1]; 6.08 z-score in assay [2]; 9.76 z-score in assay [3]; 10.1 z-score in assay [4]; 4.14 z-score in assay [5]; 6.11 z-score in assay [6]. The binding signal in assay [7] worked out at 7.19 z-score.
Consider “CCGATTAACATCAGCAAATTCCCTGATGTTAATCGGGTCTTGATTCGCTTGACGCTGCTG”, for which the binding signal in assay [1] came to 3.17 z-score; in assay [2], 5.15 z-score; in assay [3], 5.81 z-score; in assay [4] it was 2.77 z-score; in assay [5] it was 4.19 z-score; in assay [6], 4.34 z-score. The sequence further yielded a binding signal in assay [7] of 4.19 z-score.
On to “CCGATTAACATCAGAGACCCCCCTGATGTTAATCGGGTCTTGATTCGCTTGACGCTGCTG”, for which the binding signal in assay [1] came to 4.3 z-score; in assay [2], 3.27 z-score; in assay [3], 2.81 z-score; in assay [4] it was 2.4 z-score; in assay [5], 5.26 z-score; in assay [6], 3.97 z-score. In assay [7], this sequence had a binding signal of 3.87 z-score.
